According to PubChem BioAssay (NCATS):
Records with an inconclusive call do not appear. Entries that show only a call come without a potency. The source made the active and inactive calls. The call rests on the fitted dose curve; in most records, active means well fitted inhibition curve with a large enough effect; inconclusive means small, poorly fitted or top-dose-only effect; inactive means flat fitted curve, though single readings scatter.

Key:
Assay in all cases: qHTS profiling for inhibitors of Plasmodium falciparum proliferation (AID 504749); further: nearly all actives have a fitted effect of over 60% in size
Settings in all cases: P. falciparum in erythrocytes, SYBR Green DNA, 72 h; series mostly up to 28.7 µM
[1] = test system: CP252
Procedure, shortened: (§1)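 Three-day growth assay of blood-stage parasites in erythrocytes (0.3% parasitemia, 2.5% hematocrit) at 37 C, 5% CO2, quantified by SYBR Green DNA staining after overnight detergent lysis.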

[2] = test system: CP256
Procedure, shortened: as §1

[3] = test system: CP260
Procedure, shortened: as §1

[4] = test system: CP262
Procedure, shortened: as §1

[5] = test system: CP265
Procedure, shortened: as §1

[6] = test system: CP266
Procedure, shortened: as §1

[7] = test system: CP268
Procedure, shortened: as §1

[8] = test system: CP269
Procedure, shortened: as §1

[9] = test system: CP286
Procedure, shortened: as §1

[10] = test system: CP291
Procedure, shortened: as §1

[11] = test system: CP305
Procedure, shortened: as §1

[12] = test system: CP315
Procedure, shortened: as §1

[13] = test system: CP325
Procedure, shortened: as §1

[14] = test system: CP329
Procedure, shortened: as §1

[15] = test system: CP335
Procedure, shortened: as §1

[16] = test system: DFO2036
Procedure, shortened: as §1

[17] = test system: DIV14
Procedure, shortened: as §1

[18] = test system: DIV17
Procedure, shortened: as §1

[19] = test system: CP250
Procedure, shortened: as §1

[20] = test system: CP297
Procedure, shortened: as §1
Potency means the concentration at half of the fitted maximal effect.

| Compound | Potency [1] | Potency [2] | Potency [3] | Potency [4] | Potency [5] | Potency [6] | Potency [7] | Potency [8] | Potency [9] | Potency [10] | Potency [11] | Potency [12] | Potency [13] | Potency [14] | Potency [15] | Potency [16] | Potency [17] | Potency [18] | Potency [19] | Potency [20] |
| --- | --- | --- | --- | --- | --- | --- | --- | --- | --- | --- | --- | --- | --- | --- | --- | --- | --- | --- | --- | --- |
| COc1ccc(/C=C/C(=O)OCCC(C)C)cc1 | inactive | inactive | inactive | inactive | inactive | inactive | inactive | inactive | inactive | inactive | inactive | inactive | inactive | inactive | inactive | inactive | inactive | inactive | – | – |
| CCCCCCCCCCCCCCCCOCCOCCOCCOCCOCCOCCOCCOCCOCCOCCOCCOCCOCCOCCOCCOCCOCCOCCOCCOCCO | – | – | 11.2 µM (active) | inactive | – | inactive | – | – | – | – | 12 µM (active) | inactive | – | – | inactive | – | 13.5 µM (active) | 13.5 µM (active) | – | – |
| CCN(CC)CCC(=O)N1c2ccccc2Sc2ccc(C(F)(F)F)cc21 | inactive | – | inactive | inactive | inactive | inactive | inactive | inactive | inactive | – | inactive | inactive | inactive | inactive | – | inactive | 6.75 µM (active) | – | inactive | inactive |
| C[C@]12CCC(=O)C[C@@H]1CC[C@@H]1[C@@H]2CC[C@]2(C)C=CC[C@@H]12 | inactive | inactive | – | inactive | inactive | inactive | inactive | inactive | – | inactive | inactive | inactive | inactive | inactive | – | inactive | inactive | inactive | – | inactive |
| CC(CN(C)C)CN1c2ccccc2Sc2ccc(C(F)(F)F)cc21 (stereo unspecified) | – | – | – | – | – | inactive | – | – | 11.2 µM (active) | – | – | inactive | inactive | – | – | 10 µM (active) | 5.36 µM (active) | 3.01 µM (active) | – | – |
| CCOc1cc(-c2nccc3cc(OC)c(OC)cc23)cc(OCC)c1OCC | – | – | – | – | – | – | – | – | 8.91 µM (active) | – | – | – | inactive | – | – | – | – | – | – | – |
| CN(C)CCC=C1c2ccccc2C(C)(C)c2ccccc21 | – | – | – | – | – | – | – | – | – | – | – | – | – | inactive | – | – | 6.75 µM (active) | 6.75 µM (active) | – | – |
| C[C@H](CCCC(C)(C)O)[C@H]1CC[C@H]2[C@@H]3CC=C4C[C@@H](O)CC[C@]4(C)[C@H]3CC[C@]12C | inactive | inactive | inactive | inactive | inactive | inactive | inactive | inactive | inactive | inactive | inactive | inactive | inactive | inactive | inactive | inactive | inactive | inactive | – | inactive |
| NC(N)=NCC1COc2ccccc2O1 (stereo unspecified) | inactive | – | – | – | inactive | – | – | – | – | inactive | – | inactive | – | – | – | – | inactive | – | inactive | – |
| CNC(=O)[C@H](Cc1c[nH]c2ccccc12)NC(=O)[C@@H](CC(=O)NO)CC(C)C | inactive | – | – | – | – | – | – | – | – | inactive | – | inactive | – | – | – | – | – | – | – | – |
| CCCC(CCC)C(=O)OC1C[C@H]2CC[C@@H](C1)[N+]2(C)C (stereo partly specified) | – | 12.6 µM (active) | – | – | 8.91 µM (active) | inactive | – | – | – | – | – | – | – | – | – | – | – | – | – | – |
| CCN(CC)CCOC(=O)c1cccnc1 | inactive | inactive | inactive | inactive | inactive | inactive | inactive | inactive | inactive | inactive | inactive | inactive | inactive | inactive | inactive | inactive | inactive | inactive | – | inactive |
| CCOC(=O)Cc1ccc(-c2ccccc2)cc1 | – | – | inactive | inactive | 0.0006 µM (active) | inactive | inactive | inactive | inactive | inactive | inactive | inactive | inactive | inactive | – | – | inactive | inactive | inactive | – |
| CN1CCCC(CN2c3ccccc3Sc3ccccc32)C1 (stereo unspecified) | – | – | – | inactive | inactive | inactive | – | – | – | – | inactive | inactive | inactive | inactive | – | – | 8.49 µM (active) | 8.49 µM (active) | – | inactive |
| Cn1c(O)c(N=NC(N)=S)c2ccccc21 | – | – | – | – | – | inactive | inactive | inactive | – | – | – | inactive | inactive | inactive | – | – | – | – | – | inactive |
| CCN(CC)CCCC(C)Nc1cc(/C=C/c2ccccc2Cl)nc2cc(Cl)ccc12 (stereo unspecified) | – | 3.55 µM (active) | 2 µM (active) | – | 2.82 µM (active) | – | 4.26 µM (active) | 3.38 µM (active) | 1.12 µM (active) | 2.13 µM (active) | – | – | 0.849 µM (active) | 6.75 µM (active) | 2.69 µM (active) | 1 µM (active) | 4.26 µM (active) | 4.26 µM (active) | 1.26 µM (active) | 7.57 µM (active) |
| CC(=O)c1ccc2c(c1)N(CCCN1CCN(CCO)CC1)c1ccccc1S2 | 10 µM (active) | 8.91 µM (active) | – | – | 11.2 µM (active) | – | 12 µM (active) | 10.7 µM (active) | 8.91 µM (active) | – | – | – | 16.9 µM (active) | 15.1 µM (active) | 12 µM (active) | – | 7.57 µM (active) | 12 µM (active) | – | – |
| C=CC[N+]1([C@H]2C[C@H]3[C@@H]4CC[C@H]5C[C@H](O)[C@@H](N6CCOCC6)C[C@]5(C)[C@H]4CC[C@]3(C)[C@H]2OC(C)=O)CCCC1 | – | 11.2 µM (active) | – | – | – | – | – | – | – | – | – | – | – | – | 12 µM (active) | – | inactive | inactive | – | – |
| N[C@@H](Cc1cc(I)c(Oc2ccc(O)c(I)c2)c(I)c1)C(=O)O | – | inactive | – | inactive | – | inactive | inactive | – | – | – | inactive | inactive | inactive | inactive | – | – | 13.5 µM (active) | – | – | – |
